Experiment [1] can be described thus: P. berghei load reduction in hepatocytes – cell-based, HepG2, luciferase luminescence, HepG2 viability, primary screen (AID 624349).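 Also: 100% = mean of DMSO negative control wells on the same plate.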 The conditions noted are these: P. berghei liver stage in HepG2, luciferase luminescence, concentration not given here; parasite load remaining: stronger effect = lower value; viability: measured here: HepG2 viability without parasites.
The nature of experiment [2]: Wnt pathway potentiators raising nuclear beta-catenin – imaging, WNT3A-conditioned medium, mouse C2C12, NPC library, primary screen (AID 1117326; in the data active = nuclear beta-catenin stimulation mostly above about 4.2%, no sharp cut-off; inactive = mostly below about 10%). Conditions: stronger effect = higher value.
Experiment [3] can be described thus: stimulators of insulin release from INS-1E, primary screen, cell-based, 5 mM glucose, NPC library (AID 1117329;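 active = compound raises insulin release from rat beta cells at 5 mM glucose, no numeric limit stated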). The conditions noted are these: rat INS-1E insulin secretion, at 10 µM, stronger effect = higher value.
Experiment [4] can be described thus: growth inhibition of GSK3B-pretreated HCT116 cells – cell-based, CellTiter-Glo, 0.2 to 20 µM (AID 1117336;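 active = compounds lowering colon cancer cell viability after pretreatment blocking the GSK3B kinase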). Conditions: HCT116 viability after GSK3B inhibitor, at 20 µM, stronger effect = higher value.
Experiment [5] can be described thus: inhibition of endothelial tube formation, primary screen, imaging, VEGF stimulated, CD31 staining, tube area, NPC library (AID 1117340;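 active = compound that reduces growth-factor-driven endothelial tube area in a mixed cell culture, no cutoff stated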). Conditions: VEGF-stimulated ADSC/ECFC co-culture, at 10 µM, stronger effect = higher value.
The nature of experiment [6]: GLP1 release stimulators, primary, NCI-H716, NPC library (AID 1117341;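 active = compound raises GLP1 secretion from the human gut endocrine cells, with no numeric limit stated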). Conditions: NCI-H716 cells, at 10 µM, stronger effect = higher value.
Experiment [7] in a line: HCT116 colon cancer cell growth inhibition, primary screen, CellTiter-Glo luminescence, NPC library (AID 1117342;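 active = compounds that lower survival of HCT116 colon cancer cells in the luminescence readout, no numeric limit stated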). Conditions: at 20 µM (top of the series). (In general: Cellular ATP, detected with luciferase, serves as a proxy for viable cell number.)
Experiment [8] in a line: reduced SW480 viability measured with CellTiter-Glo, NPC library, primary (AID 1117343;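 active = compounds that lower viability of the colon cancer cells in the luminescence readout, with no numeric limit stated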). Conditions: CellTiter-Glo luminescence; at 20 µM (top of the series).
Experiment [9] can be described thus: NPC library primary testing for decreased DLD-1 cell viability via CellTiter-Glo (AID 1117346;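 active = compounds that lower survival of DLD-1 colon cancer cells in the luminescence readout, no cutoff given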). The conditions noted are these: DLD-1 viability, CellTiter-Glo luminescence; at 20 µM (top of the series).
Experiment [10] deals with 6-phosphogluconate dehydrogenase, decarboxylating (Homo sapiens) (UniProt P52209). Briefly: inhibition of human phosphogluconate dehydrogenase – biochemical, recombinant enzyme, NADPH absorbance, primary screen (AID 1159550;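 active = at least 20% inhibition of 6-phosphogluconate dehydrogenase activity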). The conditions noted are these: recombinant 6PGD, NADPH absorbance 341 nm; at 10 µM; stronger effect = higher value.
Experiment [11] is described as follows: viability loss with induced miR-34 in A549 – imaging, A549 dox-inducible miR-34, nuclei and caspase counts, primary screen (AID 1347080;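 active = compounds whose cell count with miR-34 switched on is under 0.7 times the count with it off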). Conditions: A549 miR-34 inducible, Hoechst nuclei count, 48 h.
Experiment [12] in a line: MELAS cybrid and Rieske KO viability enhancers – cell-based, MELAS cybrids, Rieske KO mouse fibroblasts, CellTiter-Glo, primary screen (AID 1508586;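 active = mean z-score across replicates of 1.96 or higher in either the MELAS or the Rieske mutant cell line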;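 also: z relative to plate mean and SD of compound and empty wells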). Conditions: low glucose.
Experiment [13] addresses NAD(+) hydrolase SARM1 (Homo sapiens) (UniProt Q6SZW1). Briefly: blocking NAD cleavage by SARM1 SAM-TIR – cell lysate, NAD-Glo luminescence (AID 1508614;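 active = compound whose remaining NAD level is above about 45 nM, limit read from the data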;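 also: higher remaining NAD means stronger inhibition of SARM1 NADase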). The conditions noted are these: SAM-TIR HEK293T lysate NADase, at 1 µM, stronger effect = higher value.
The target of experiment [14] is Mitogen-activated protein kinase 7 (Homo sapiens) (UniProt Q13164). The experiment in a line: Gal4-ERK5 driven luciferase induction – cell-based, HTS, primary screen (AID 1508626;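 active = luciferase signal above three times the same-plate solvent-only control wells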;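 also: luciferase driven by Gal4-ERK5 fusion binding five Gal4 sites before minimal TATA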). Conditions: HeLa Gal4-ERK5 transactivation, 18 h, at 5 µM, stronger effect = higher value.
The nature of experiment [15]: galactose survival enhancers in mitochondrial complex I cybrids – cell-based, galactose medium, ATP luminescence, primary screen (AID 1645843;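 active = z-score of at least 1.8 in each of two replicates, scored against plate mean and spread of sample wells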;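 also: positive z means more ATP and so rescue of galactose-driven cybrid death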). The conditions noted are these: complex I mutant cybrid cells, 72 h, stronger effect = higher value.
The nature of experiment [16]: yeast 75Q aggregation reduction – 75Q-TubU reporter (AID 1593). Conditions: Yeast 75Q polyglutamine aggregation reporter.
The nature of experiment [17]: blockers of cytochrome c efflux from mitochondria – biochemical, purified mitochondria (AID 1603).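 Also: mouse liver mitochondria challenged with calcium chloride; signal normalized to the plate average as 100%.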 Conditions: stronger effect = lower value.
Experiment [18] can be described thus: polyglutamine aggregate formation blockers (AID 1604). Conditions: polyglutamine-induced protein aggregation inhibition assay; stronger effect = higher value; tested at 2.5 µM.
A short description of experiment [19]: EMT-state selective cytotoxicity in co-culture – imaging, PC-3E GFP, TEM4-18 mCherry, primary screen (AID 1345086;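 active = compounds killing one labelled cell type while sparing the other, by normalised counts and ratio limits, not self-fluorescent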;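 as to all read-outs here: cells exposed to compound for 72 h before imaging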;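 as to red/green cell ratio (normalised): normalised mesenchymal count divided by normalised epithelial count so high means epithelial killing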). The conditions noted are these: PC-3E GFP / TEM4-18 mCherry co-culture, imaging cell counts, at 1 µM; for red/green cell ratio (normalised): actives lie on both sides.
In experiment [20] the test system is Aerobactin synthetase IucA (Klebsiella pneumoniae hvKP1). The experiment in a line: IucA enzyme inhibition, primary screen, biochemical, Spectrum library (AID 1346200; call rule not given here;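 also: 100% = wells without compound and 0% = wells lacking enzyme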). Conditions: malachite green pyrophosphate, A620, at 8 µM, stronger effect = lower value.
Setting [21] is: measured here: relative caspase fold change +Dox/-Dox.
Setting [22] is: measured here: total cells with miR-34 induction, stronger effect = lower value.
[23] abbreviates: measured here: total cells without miR-34 induction.
Setting [24] is: MELAS cybrid survival, CellTiter-Glo 48 h, stronger effect = higher value.
Setting [25] is: Rieske KO mouse fibroblast survival, CellTiter-Glo 72 h.
[26] abbreviates: measured here: epithelial PC-3E GFP cell survival.
[27] abbreviates: measured here: mesenchymal TEM4-18 mCherry cell survival.

SMILES strings stand for the structures. Several values for one entry are separate records, joined by “and”; a condition that tells them apart may be missing. Equal entries are not always repeated. Activity calls are given as the source filed them. Rule as the data show it, unless noted: active = parasite load remaining mostly below about 12% (no sharp cut-off); inactive = mostly above about 10%.

Consider 4 compounds from PubChem BioAssay.

NAD(+) hydrolase SARM1 (Homo sapiens), sequence (Q6SZW1 whole entry, looked up, the tested form may be a part): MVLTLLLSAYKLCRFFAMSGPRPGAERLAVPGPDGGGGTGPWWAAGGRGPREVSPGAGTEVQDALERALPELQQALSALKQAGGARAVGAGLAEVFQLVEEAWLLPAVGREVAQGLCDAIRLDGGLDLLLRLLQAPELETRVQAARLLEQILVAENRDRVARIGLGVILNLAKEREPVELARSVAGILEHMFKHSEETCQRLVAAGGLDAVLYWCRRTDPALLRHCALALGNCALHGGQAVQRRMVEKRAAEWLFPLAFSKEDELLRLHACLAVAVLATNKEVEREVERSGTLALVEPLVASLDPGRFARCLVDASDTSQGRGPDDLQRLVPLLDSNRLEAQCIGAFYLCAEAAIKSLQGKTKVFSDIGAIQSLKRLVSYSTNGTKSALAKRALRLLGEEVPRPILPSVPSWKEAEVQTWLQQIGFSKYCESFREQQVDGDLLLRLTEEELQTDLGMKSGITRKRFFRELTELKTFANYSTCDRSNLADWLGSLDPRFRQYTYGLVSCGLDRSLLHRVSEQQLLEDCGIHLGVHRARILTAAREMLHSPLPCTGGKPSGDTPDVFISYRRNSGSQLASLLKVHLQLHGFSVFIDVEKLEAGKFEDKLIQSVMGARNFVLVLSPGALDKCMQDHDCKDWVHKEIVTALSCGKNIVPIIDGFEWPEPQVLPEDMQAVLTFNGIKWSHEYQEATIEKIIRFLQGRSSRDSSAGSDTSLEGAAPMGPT
Mitogen-activated protein kinase 7 (Homo sapiens), sequence (Q13164 whole entry, looked up, the tested form may be a part): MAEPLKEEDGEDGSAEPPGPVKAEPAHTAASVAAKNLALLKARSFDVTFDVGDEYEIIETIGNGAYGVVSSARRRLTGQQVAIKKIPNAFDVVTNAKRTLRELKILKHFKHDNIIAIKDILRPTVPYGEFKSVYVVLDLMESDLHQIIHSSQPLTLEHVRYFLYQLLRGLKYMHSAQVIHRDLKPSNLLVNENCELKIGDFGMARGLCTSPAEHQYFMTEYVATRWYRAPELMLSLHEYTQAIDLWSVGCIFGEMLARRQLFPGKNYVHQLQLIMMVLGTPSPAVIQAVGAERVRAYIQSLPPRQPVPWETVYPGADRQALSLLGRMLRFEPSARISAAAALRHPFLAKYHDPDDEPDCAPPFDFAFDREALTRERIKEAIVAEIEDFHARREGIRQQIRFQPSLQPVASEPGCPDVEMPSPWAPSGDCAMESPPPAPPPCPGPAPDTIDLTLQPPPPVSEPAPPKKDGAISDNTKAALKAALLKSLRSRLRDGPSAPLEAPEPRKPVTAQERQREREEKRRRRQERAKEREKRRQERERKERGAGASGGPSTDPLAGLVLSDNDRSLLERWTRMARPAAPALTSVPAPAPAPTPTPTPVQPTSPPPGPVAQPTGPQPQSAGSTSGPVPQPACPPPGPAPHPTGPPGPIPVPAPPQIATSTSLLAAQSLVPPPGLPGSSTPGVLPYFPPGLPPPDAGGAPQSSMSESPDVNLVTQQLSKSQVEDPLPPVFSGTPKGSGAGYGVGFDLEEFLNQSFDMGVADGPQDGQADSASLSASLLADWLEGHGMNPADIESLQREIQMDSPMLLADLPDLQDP
6-phosphogluconate dehydrogenase, decarboxylating (Homo sapiens), sequence (P52209 whole entry, looked up): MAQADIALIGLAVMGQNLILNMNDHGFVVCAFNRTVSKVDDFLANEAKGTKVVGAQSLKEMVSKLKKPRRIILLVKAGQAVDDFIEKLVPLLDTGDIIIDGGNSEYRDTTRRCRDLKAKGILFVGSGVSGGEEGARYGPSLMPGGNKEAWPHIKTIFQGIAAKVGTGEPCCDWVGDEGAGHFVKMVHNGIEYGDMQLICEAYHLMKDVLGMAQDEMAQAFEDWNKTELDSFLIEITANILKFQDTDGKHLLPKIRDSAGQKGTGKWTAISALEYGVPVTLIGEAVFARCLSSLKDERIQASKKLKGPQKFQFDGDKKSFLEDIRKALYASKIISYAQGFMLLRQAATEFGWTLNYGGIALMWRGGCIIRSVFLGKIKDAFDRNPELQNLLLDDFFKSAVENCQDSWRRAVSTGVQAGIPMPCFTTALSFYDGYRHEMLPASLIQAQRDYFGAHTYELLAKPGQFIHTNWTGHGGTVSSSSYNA

One may read the viability as a read-out of living cells in per cent, often relative to untreated cells. One may read the inhibition as the relative decrease from the control value, in per cent. On to `C[C@@H]1CC[C@H]2[C@@H](C)C(=O)O[C@@H]3O[C@@]4(C)CC[C@@H]1[C@]32OO4`, for which the parasite load remaining in experiment [1] is 25.6% (inactive) and 10.2% (inactive). Also, in [1], the viability was 117% and 66.5%. Moreover, the nuclear beta-catenin stimulation in experiment [2] (at 10 µM) is 4.6% (inactive); in experiment [2] (stimulation, at 2 µM), 12.4%. Also, in [3], the insulin secretion stimulation was 1.2% (inactive). For the same compound, the viability decrease in experiment [4] is -77.7% (inactive). In experiment [5], the tube area decrease was 2.4% (inactive). For the same compound, the GLP1 secretion stimulation in experiment [6] is 2.4% (inactive). In [7], the inhibition of viability is -20.1% (inactive). For the same compound, the viability decrease (inhibition) in experiment [8] is 9.1% (inactive); in [9], 1.3% (inactive). In addition, the inhibition in experiment [10] was 13.7% (inactive). Moreover, the fold change is 0.79 (inactive) and 0.823 (inactive) and 0.882 (inactive) in [11] (stronger effect = lower value); 1.42 and 2.37 and 1.1 in experiment [11] (setting [21]). The cell count was 7550 and 7220 and 8310 in experiment [11] (setting [22]); 9550 and 8770 and 9420 in experiment [11] (setting [23]). For the same compound, the z-score in experiment [12] (setting [24]) was -0.639 (inactive) and -0.018 (inactive); in experiment [12] (setting [25]) it was -1.11 and 0.162; in experiment [15], -0.515 (inactive) and -1.27 (inactive). Further, in experiment [13], the remaining NAD is 10 nM (inactive). In addition, the luciferase signal in [14] was 84 AU (inactive).

In [16], `Clc1ccc(C(OCCN2CCCCC2)c2ccccc2)cc1` (configuration not stated) had a score of 1.14. The cytochrome c release ratio in experiment [17] came to 1.33. In experiment [18], this compound came in with an inhibition of aggregation of 66.7%. The parasite load remaining in experiment [1] was 32.6% (inactive) and 77.7% (inactive). Moreover, the viability in [1] is 91.9% and 79.6%. For the same compound, the nuclear beta-catenin stimulation in experiment [2] (at 10 µM) was 3.4% (inactive); in experiment [2] (stimulation, at 2 µM), 2.6%. Further, the insulin secretion stimulation in experiment [3] is 11.4% (inactive). For the same compound, the viability decrease in experiment [4] was -162% (inactive). Moreover, the tube area decrease in experiment [5] was 4.5% (inactive). The GLP1 secretion stimulation in [6] was 7.9% (inactive). Besides, the inhibition of viability in experiment [7] was 25.5% (inactive). Further, the viability decrease (inhibition) was 72.3% (active) in [8] and 26.4% (inactive) in experiment [9]. Besides, the inhibition in experiment [10] was 14.2% (inactive). Further, in experiment [19], the red/green cell ratio (normalised) was 0.83 (inactive). The normalised cell number in experiment [19] (setting [26]) came to 1.02; in [19] (setting [27]), 0.85. In experiment [20], the activity remaining was 103% (inactive). Further, the results for the fold change in experiment [11] (stronger effect = lower value) and in experiment [11] (setting [21]) were 0.822 (inactive) and 1.27, respectively. Also, the cell count in [11] (setting [22]) came out at 7820; in experiment [11] (setting [23]), 9510. Also, the z-score is -1.82 (inactive) in experiment [12] (setting [24]) and -0.41 in experiment [12] (setting [25]). The remaining NAD in [13] was 10 nM (inactive). For the same compound, the luciferase signal in experiment [14] was 180 AU (active).

Regarding `Cc1ccc(N=CN(C)C=Nc2ccc(C)cc2C)c(C)c1`, in experiment [1], the parasite load remaining was 103% (inactive) and 56.6% (inactive). Besides, the viability in experiment [1] is 84.4% and 95.1%. Moreover, the nuclear beta-catenin stimulation in experiment [2] (at 10 µM) is 0.6% (inactive); in experiment [2] (stimulation, at 2 µM), 2.7%. Moreover, in [3], the insulin secretion stimulation is 1.3% (inactive). Also, in experiment [4], the viability decrease was 15.1% (inactive). For the same compound, in [5], the tube area decrease is -4.8% (inactive). Besides, the GLP1 secretion stimulation in experiment [6] was -3.1% (inactive). Also, in experiment [7], the inhibition of viability is 2.47% (inactive). The viability decrease (inhibition) in [8] was -61.8% (inactive); in experiment [9], -5.9% (inactive). Also, in [10], the inhibition was 17.7% (inactive). In [19], the red/green cell ratio (normalised) was 1.11 (inactive). For the same compound, the normalised cell number came out at 1.13 in [19] (setting [26]) and 1.26 in experiment [19] (setting [27]). The activity remaining in [20] is 119% (inactive). In addition, the fold change in experiment [11] (stronger effect = lower value) is 0.87 (inactive); in experiment [11] (setting [21]), 1.15. The figures for the cell count in experiment [11] (setting [22]) and in experiment [11] (setting [23]) were 11000 and 12600, respectively. Further, the remaining NAD in [13] was 10 nM (inactive). For the same compound, in experiment [14], the luciferase signal was 32 AU (inactive).

For `NC(=O)CN1CCCC1=O`, the score in experiment [16] was 1.12. Moreover, the cytochrome c release ratio in experiment [17] turned out to be 0.79. In [18], this compound came in with an inhibition of aggregation of 1.59%. Besides, the nuclear beta-catenin stimulation is -0.1% (inactive) in experiment [2] (at 10 µM) and 1.2% in experiment [2] (stimulation, at 2 µM). The insulin secretion stimulation in experiment [3] was 0.2% (inactive). Besides, the viability decrease in [4] is -6.65% (inactive). Moreover, in [5], the tube area decrease was -16.1% (inactive). The GLP1 secretion stimulation in [6] is 1.9% (inactive). For the same compound, the inhibition of viability in experiment [7] was -10.5% (inactive). Moreover, the viability decrease (inhibition) is 10% (inactive) in experiment [8] and 0.05% (inactive) in experiment [9]. Besides, in experiment [10], the inhibition is -18.4% (inactive). Also, the red/green cell ratio (normalised) in experiment [19] was 1.04 (inactive). The normalised cell number in [19] (setting [26]) was found to be 0.91; in experiment [19] (setting [27]) it was 0.95. The activity remaining in experiment [20] was 112% (inactive). In addition, the z-score in [12] (setting [24]) was 0.856 (inactive) and 0.336 (inactive); in experiment [12] (setting [25]) it was -2.44 and 0.0138; in [15] it was 0.785 (inactive). Moreover, the remaining NAD in experiment [13] is 10 nM (inactive). For the same compound, in experiment [14], the luciferase signal was 44 AU (inactive).
